The values that follow come from the OligoGym collection.
Also: reference of the scale not given here.

For the first experiment, the target named is CORIN. Description: pooled miR-30 sensor sort-seq; sequence = guide strand. To be noted: shRNA.
In turn, TTGATATACATCCAGAATGGGG showed a sensor-assay potency score (higher = more potent) of -1.35.
Still for that read-out and setting: the value for TTAAACATGTAAATTATCTTGG was 0.389; that for ATTTGTAAGAATAACATCGGAC was -0.147.
Same read-out and setting: the figure for TTGAGTATGTAGCTACAACTGT is -0.57; for TTGATTGTCTGAATTTTCCTCT it is 0.641.
Consider TAAAATTGCAGGTAGTATCTAT, for which the sensor-assay potency score (higher = more potent) was 0.492.
Still for that read-out and setting: the figure for ATGATCTTGATATACATCCAGA is -1.55; for TTTATTGCTGTCTTTTATCAGT it is -0.911; for TATTTGTAAGAATAACATCGGA it is -0.524.

In a further experiment the target is CORO2B. The description is as above. To be noted: shRNA.
With TTGTAGAAGCGGAACACCTCGC, the sensor-assay potency score (higher = more potent) is -0.204.
Same read-out and setting: the figure for TAGAAGCGGAACACCTCGCAGG is -0.524.
ATCTGTCTTGTGTTCCACCTGG: the sensor-assay potency score (higher = more potent) was -0.685.
Turning to TATTTCAATTCTATCCTTGGGA, the sensor-assay potency score (higher = more potent) came out at 0.222.
The same measure, in the same setting: the figure for TAATGCATCTAGTAGATCCTAG is 0.537.
For TTGTCGTGCACATTCTTGGTGA, the sensor-assay potency score (higher = more potent) is -0.294.
Still for that read-out and setting: the value for TAGACATTCCGGAACTTGGAGC was -1.06; that for TTCTAATAAATCTATTCCGTTG was -0.9; that for TTTTCTAATAAATCTATTCCGT was -0.324.
TTCTTGTCCTTGCACGTGGTGG yielded a sensor-assay potency score (higher = more potent) of -1.22.
Still for that read-out and setting: the figure for TTTCTAATAAATCTATTCCGTT is -1.03; for TTGTAGTCGTAGCCAGCGCTGA it is -0.89.

A further experiment addresses COX10. The description is as above. To be noted: shRNA.
TGCAGTGGTACTTACAACCAGA yielded a sensor-assay potency score (higher = more potent) of -1.05.
On to TATTGTTAGAAGGACTATGGTT, for which the sensor-assay potency score (higher = more potent) is -0.28.
In turn, TTATCTACCTACAATCCCTTTA showed a sensor-assay potency score (higher = more potent) of -0.2.
Still for that read-out and setting: the value for ATAATCTTGTTCTAAACCCAGC was -0.854; that for TACCACAACATGCTCGCCTGGC was -0.0841.
Turning to TTTAGAAGGAACTGCTTCCAAC, the sensor-assay potency score (higher = more potent) is -0.611.
Still for that read-out and setting: the figure for TGATTTTGGATAGTCGAGCCAA is -0.198.
The same measure, in the same setting: the value for TACACTTGCAGCTTCATCTCTT was 1.01; that for TTTGAGGAAGCTAAAGTGCTGA was 0.14.
On the same count and under the same terms, the value for TTTCTGGACAAAGATAGGCTGG was -0.448; that for TAACCGTATTTGGTAACCGAGA was -1.58; that for TTCGTTTATAATCTTGTTCTAA was 0.241.
Sequence TTCTTTGTCCTATTCATGTTTG displayed a sensor-assay potency score (higher = more potent) of -0.705.
TTTCTGCTTTGGCTTGACCTGA gave a sensor-assay potency score (higher = more potent) of -0.722.
On the same count and under the same terms, the value for TGATTGGATGTTATCTACCTAC was -0.498.
As to TTGTATTCACTGACTGAGCTGA, the sensor-assay potency score (higher = more potent) is -0.0577.
The same measure, in the same setting: the value for TTTTAGAAGGAACTGCTTCCAA was -0.134; that for TCTGCGTCCACGTAGAAGCGGA was -0.792.
The same measure, in the same setting: the value for TATTGAGTCTTCAATTACTGAG was -0.782.
